In PubChem BioAssay (NCI):
Several values for one entry are separate records, joined by “and”; a condition that tells them apart may be missing. Identical values can stand only once. The panel holds about 83,000 compounds, 20% with a hit somewhere; the sample as a whole holds those more often.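 Values shown are percent growth following 48 h exposure of cells in 96-well plates to a single concentration of compound; below 10 was considered active.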 Activity calls are given as the source filed them.

Experiments:
Experiment in all cases: NCI-60 one-dose screen, 48 h (100 = growth as untreated, 0 = no growth, -100 = all killed)
[1] = system: DU-145 prostate
[2] = system: K-562 leukemia
[3] = system: MALME-3M melanoma
[4] = system: MDA-MB-231 breast
[5] = system: RXF 393 renal
[6] = system: SF-268 CNS
[7] = system: SF-295 CNS
[8] = system: SF-539 CNS
[9] = system: UACC-257 melanoma
[10] = system: M14 melanoma

Measured: growth

CC(C)Cc1ccc(C(C)C(=O)NCc2ccc(Cn3c(=O)sn(CCCCl)c3=O)cc2)cc1 (stereo not given)
94% (inactive) and -58.1% (active): [10]; 10 µM unless noted
110% (inactive) and -74.2% (active): [3]; 10 µM unless noted
95% (inactive) and -78% (active): [1]; 10 µM unless noted
active: [2]; 10 µM unless noted 2.16% | [5]; 10 µM unless noted -94.2%
104% (inactive) and -77.2% (active): [4]; 10 µM unless noted
94.4% (inactive) and -21.2% (active): [9]; 10 µM unless noted
84.8% (inactive) and -40.3% (active): [6]; 10 µM unless noted
inactive: [7]; 10 µM unless noted 97.9% and 53.7%
104% (inactive) and -90.3% (active): [8]; 10 µM unless noted

CC#C[C@]1(O)CC[C@H]2[C@@H]3CCC4=CC(=O)CCC4=C3[C@@H](c3ccc4c(c3)OCO4)C[C@@]21C
inactive: [1]; 10 µM 101% | [2]; 10 µM 83% | [3]; 10 µM 97.8% | [4]; 10 µM 62.1% | [5]; 10 µM 69.5% | [6]; 10 µM 71.3% | [7]; 10 µM 58.5% | [8]; 10 µM 75% | [9]; 10 µM 90.1% | [10]; 10 µM 81.9%
active: [1]; 100 µM -13.9% | [2]; 100 µM 1.72% | [3]; 100 µM -29.8% | [4]; 100 µM -42.9% | [5]; 100 µM -50.7% | [6]; 100 µM -4.41% | [7]; 100 µM -41.1% | [8]; 100 µM -58.8% | [9]; 100 µM -38.7% | [10]; 100 µM -53.8%

CCCCCCCCCCCCCCCc1ccc(Cl)c(O)c1Cl (tested in a mixture with another compound)
inactive: [1]; 0.25 µM 18.4% | [1]; 10 µM 106% | [2]; 0.25 µM 30.5% | [2]; 10 µM 92.3% | [3]; 0.25 µM 22.7% | [3]; 10 µM 100% | [4]; 0.25 µM 59.1% | [4]; 10 µM 97.9% | [5]; 0.25 µM 60.3% | [5]; 10 µM 106% | [6]; 0.25 µM 31.4% | [6]; 10 µM 94.9% | [7]; 0.25 µM 29.1% | [7]; 10 µM 109% | [8]; 0.25 µM 15.9% | [8]; 10 µM 103% | [9]; 0.25 µM 52.1% | [9]; 10 µM 80.7% | [10]; 0.25 µM 41% | [10]; 10 µM 92.2%

Cc1cc(=O)[nH]c(O)c1C#N
inactive: [1]; 10 µM unless noted 112% and 106% | [2]; 10 µM unless noted 106% and 112% | [3]; 10 µM unless noted 98% and 103% | [4]; 10 µM unless noted 107% and 109% | [5]; 10 µM unless noted 106% | [6]; 10 µM unless noted 109% and 101% | [7]; 10 µM unless noted 99.6% and 98.5% | [8]; 10 µM unless noted 97.8% and 105% | [9]; 10 µM unless noted 99.4% and 103% | [10]; 10 µM unless noted 99.4% and 101%

Clc1ccc(NC(Nc2ccc(Cl)cc2)C(Cl)(Cl)Cl)cc1
inactive: [1]; 10 µM unless noted 112% and 100% | [2]; 10 µM unless noted 17.7% and 43.8% | [3]; 10 µM unless noted 101% and 114% | [4]; 10 µM unless noted 87.3% and 116% | [5]; 10 µM unless noted 111% and 113% | [6]; 10 µM unless noted 87.7% and 90.5% | [7]; 10 µM unless noted 90.3% and 97% | [8]; 10 µM unless noted 110% and 100% | [9]; 10 µM unless noted 90.1% and 99.6% | [10]; 10 µM unless noted 71.1% and 82.3%

CC(C)CNC(=O)c1ccccc1C(=O)NC1(C(=O)NCC(C)C)CCCC1
inactive: [1]; 10 µM unless noted 111% and 109% | [2]; 10 µM unless noted 102% | [3]; 10 µM unless noted 125% | [4]; 10 µM unless noted 109% and 105% | [5]; 10 µM unless noted 113% and 130% | [6]; 10 µM unless noted 104% | [7]; 10 µM unless noted 111% and 105% | [8]; 10 µM unless noted 100% | [9]; 10 µM unless noted 102% and 106% | [10]; 10 µM unless noted 108% and 102%

CCc1ccccc1-n1c(N)c(C#N)c(-c2ccc(OC)c(OC)c2)c(C#N)c1=O
active: [3]; 100 µM -31.2% | [5]; 100 µM -21.6% | [6]; 100 µM 0.0621% | [8]; 100 µM -54.9%
inactive: [1]; 10 µM 115% | [1]; 100 µM 37.6% | [2]; 10 µM 111% | [2]; 100 µM 124% | [3]; 10 µM 103% | [4]; 10 µM 105% | [4]; 100 µM 23.3% | [5]; 10 µM 111% | [6]; 10 µM 102% | [7]; 10 µM 101% | [7]; 100 µM 19.7% | [8]; 10 µM 118% | [9]; 10 µM 128% | [9]; 100 µM 96.8% | [10]; 10 µM 112% | [10]; 100 µM 37.1%
